Assay outcomes as filed in PubChem BioAssay.
The full list was thinned out, with hits kept by preference.
CXXC DNA block = blocks binding of human MLL CXXC domain to DNA; Potency, µM (titrated, usually from 115 µM), actives largely listed as inhibitors; MLL-CXXC / FITC-HOXA9 DNA fluorescence polarization; AID 2662; Q03164; hit rate 0.037% among 290,000; active = well fitted inhibition curve with a large enough effect in the polarisation, with a control signal flat, not every such curve was filed as active; inconclusive = small, poorly fitted or top-dose-only effect, or effect the other way, or a change in a side signal; inactive = no such curve, though single readings can be large or run the other way; the % refers to the polarisation
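Purified MLL-CXXC (added from a 7 uM solution) was preincubated 5 min at ambient with pinned compounds in 50 mM Tris-HCl pH 7.5, 50 mM NaCl, 1 mM DTT, 0.05% BSA. Fluorescein-labeled HOX-A9 DNA (50 nM solution) followed, 30 min, then polarization read.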
Menin MLL FP FL = inhibitors of human menin-MLL interaction, wild-type MLL peptide | Fluorescence polarization, fluorescein-MLL peptide displacement from menin | FP activity change, % at 61.4 µM | 290,000 tested, under 10 active | AID 1766; active = well fitted curve in the direction sought with a large enough effect in the polarisation, not every such curve was filed as active; inconclusive = small, poorly fitted or top-dose-only effect, or effect the other way, or a change in a side signal; inactive = no such curve, though single readings can be large or run the other way; the % refers to the polarisation
Menin-MLL TR inh = inhibitors of human menin-MLL interaction, mutant MLL peptide; O00255; Menin + Texas Red MLL mutant peptide, fluorescence polarization; Potency, µM (highest dose often 61.6 µM), actives largely listed as inhibitors; hit rate 0.23% among 270,000; active = well fitted inhibition curve with a large enough effect in the polarisation, with a control signal flat, not every such curve was filed as active; inconclusive = small, poorly fitted or top-dose-only effect, or effect the other way, or a change in a side signal; inactive = no such curve, though single readings can be large or run the other way; the % refers to the polarisation
B2AR arrestin = agonists driving beta-arrestin recruitment to human beta2-adrenergic receptor. P07550. beta-arrestin recruitment to beta2AR, cell-based reporter. Potency, µM (doses to about 46.1 µM), usual class: activators. hit rate 0.02% among 330,000; note: nearly all actives have a fitted effect of over 65% in size
PTAP TSG101 blk = blocks PTAP/TSG101 interaction to inhibit HIV-1 budding. Potency, µM (doses to about 115 µM), hits mostly inhibitors. Q99816. 340,000 tested, under 10 active. Fluorescence polarization, FITC-PTAP peptide / Tsg101 binding; active = well fitted inhibition curve with a large enough effect in the main read-out, with a control signal flat, not every such curve was filed as active; inconclusive = small, poorly fitted or top-dose-only effect, or effect the other way, or a change in a side signal; inactive = no such curve, though single readings can be large or run the other way
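Fluorescence anisotropy tracks displacement of a FITC-tagged PTAP peptide (50 nM) from the Tsg101 binding domain (10 uM), following a 20 min room-temperature incubation at pH 7.5.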
Chronic BCR inh = blocks chronic active B-cell receptor signaling | ABC-DLBCL IkBa-CBG/CBR reporter, luminescence ratio, 4 h | Potency, µM (series often up to 46.1 µM), most hits filed as inhibitors | hit rate 0.05% among 340,000 | AID 493014; active = well fitted inhibition curve with a large enough effect in the signal ratio, with a control signal flat, not every such curve was filed as active; inconclusive = small, poorly fitted or top-dose-only effect, or effect the other way, or a change in a side signal; the % refers to the signal ratio
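Concentration-response series (up to 46 uM) were applied to TMD8 dual-reporter cells for 4 h at 37C with doxycycline. Green/red ratio, after filter-overlap correction, defined %Activity; red signal alone was normalised to basal cells and zero luminescence.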
MLL CXXC FP-Fl = MLL CXXC-DNA interaction inhibition, fluorescein FP | MLL CXXC-DNA binding, fluorescein FP | hit rate 70% among 200 | Potency, µM (highest dose often 345 µM), actives largely listed as inhibitors | shares compounds with CXXC DNA block; note: nearly all actives have a fitted effect of over 80% in size
MLL CXXC TxRed = disrupts human MLL CXXC domain binding to DNA, Texas Red | shares compounds with CXXC DNA block | MLL CXXC-DNA binding, Texas Red fluorescence polarization | Potency, µM (doses to about 345 µM), actives largely listed as inhibitors | hit rate 40% among 200; note: nearly all actives have a fitted effect of over 75% in size
MLL CXXC HTRF = MLL CXXC-DNA interaction inhibition, HTRF readout; Potency, µM (titrated, usually from 172 µM), hits mostly inhibitors; hit rate 30% among 210; MLL CXXC-DNA binding, HTRF, biochemical; shares compounds with CXXC DNA block; note: nearly all actives have a fitted effect of over 80% in size
A number is an active result; 0 = inactive; ? = inconclusive; - = no result shown. Unless noted, calls come from the whole dose curve; as a rule, active = well fitted curve in the direction sought with a large enough effect; inconclusive = small, poorly fitted or top-dose-only effect, or another doubt; inactive = no such curve, though single readings can be large; an effect the other way counts as inactive or inconclusive.

SMILES | CXXC DNA block | Menin MLL FP FL | Menin-MLL TR inh | B2AR arrestin | PTAP TSG101 blk | Chronic BCR inh | MLL CXXC FP-Fl | MLL CXXC TxRed | MLL CXXC HTRF
CCOC(=O)c1c(NC(C)=O)sc2c(OCCN(CC)CC)c(Br)ccc12 | 35µM | 0 | ? | 0 | 0 | 0 | 113µM | 0 | 0
O=C(O)CN1C(=O)/C(=C\c2cccc(OCc3ccc(Cl)cc3Cl)c2)SC1=S | ? | 0 | 0 | 0 | 0 | 0 | ? | 0 | 0
Nc1nnc(SCC(=O)c2ccccc2)s1 | 0 | 0 | 0 | 0 | 0 | ? | - | - | -
CN1C(=O)C(=O)/C(=C(/O)c2ccc(Br)cc2)C1c1ccc(Cl)cc1 (configuration not stated) | 0 | 0 | 0 | 0 | 0 | 0 | - | - | -
CCOC(=O)COc1ccc(/C=C2/C(=O)NN(c3ccc(F)cc3)C2=O)cc1OC | ? | 0 | 0 | 0 | 0 | 0 | ? | ? | 0
O=C(NCCS(=O)(=O)N1CCN(c2ccccc2)CC1)C1CC1 | - | - | - | 0 | 0 | 0 | - | - | -
COc1cc(/C=C2\C(=O)NN(c3ccccc3)C2=O)cc([N+](=O)[O-])c1O | 25µM | 0 | ? | 0 | 0 | ? | 45µM | 113µM | 0
O=C1c2ccccc2-c2n[nH]c3cccc1c23 | ? | ? | ? | - | 0 | - | 36µM | ? | 0
O=C(OCC1OC(OC(=O)c2cc(O)c(O)c(OC(=O)c3cc(O)c(O)c(O)c3)c2)[C@@H](OC(=O)c2cc(O)c(O)c(OC(=O)c3cc(O)c(O)c(O)c3)c2)C(OC(=O)c2cc(O)c(O)c(OC(=O)c3cc(O)c(O)c(O)c3)c2)C1OC(=O)c1cc(O)c(O)c(OC(=O)c2cc(O)c(O)c(O)c2)c1)c1cc(O)c(O)c(OC(=O)c2cc(O)c(O)c(O)c2)c1 (some centres not stated) | 63µM | ? | ? | - | - | - | 3.6µM | 4.5µM | 0.39µM
Cc1ccc(NC(=O)c2nsc(Cl)c2Cl)cc1 | 0 | 0 | - | 0 | 0 | ? | - | - | -
O=c1nc2c(O)cccn2c2c1c(=O)[nH]c1ccccc12 | 32µM | ? | 0 | 0 | ? | 0 | 4µM | ? | ?
COc1ccc(C(C[N+](=O)[O-])C2(c3ccc(OC)c(OC)c3)C(=O)c3ccccc3C2=O)cc1 (configuration not stated) | ? | 0 | 0 | 0 | 0 | 0 | 0 | 0 | 0
CCNC(=S)N/N=C(\C)c1ccc(Cl)s1 | 0 | - | 0 | 0 | 0 | ? | - | - | -
O=C1C=C(NCc2ccc(Cl)cc2Cl)C2(CCCCC2)O1 | 0 | 0 | 0 | 0 | 0 | 0 | - | - | -
Cc1cc(=O)[nH]c(SCC(=O)N2CCC(C(N)=O)CC2)n1 | 0 | 0 | 0 | 0 | 0 | 0 | - | - | -
Cc1cc(N)c2cc(NC(=O)Nc3ccc4nc(C)cc(N)c4c3)ccc2n1 | - | 0 | 16µM | - | - | - | 8.9µM | ? | 9.7µM
CSCCC(NS(=O)(=O)c1ccc(C)cc1)C(=O)NC1CCCCC1 (configuration not stated) | 0 | 0 | 0 | 0 | 0 | 0 | - | - | -
Nc1ccc2cc3ccc(N)cc3nc2c1 | ? | ? | 0 | - | - | - | 1.1µM | 36µM | ?
Cn1ncc(N=Cc2c(O)ccc3ccccc23)c1C(=O)Nc1cccc(Cl)c1 | 45µM | ? | ? | 0 | ? | 0 | - | - | 0
Nc1c(C(=O)O)ccc2c1C(=O)c1ccccc1C2=O | ? | ? | ? | 0 | 0 | ? | - | - | -
NS(=O)(=O)c1ccc(NC2=CC(=O)C(=O)c3ccccc32)cc1 | ? | 0 | ? | 0 | 0 | ? | ? | ? | 0
O=C(O)c1ccccc1-c1c2cc(Br)c(=O)c(Br)c-2oc2c(Br)c(O)c(Br)cc12 | ? | ? | ? | - | - | - | 0.63µM | 5µM | 0
O=C(COC(=O)c1ccc[nH]c1=O)NCCc1ccc(F)cc1 | 0 | 0 | 0 | 0 | 0 | 0 | - | - | -
O=C(O)/C=C/C(=O)Nc1ccc(S(=O)(=O)N2CCCC2)cc1 | 0 | 0 | 0 | 0 | 0 | 0 | - | - | -
CCn1c(=O)c2ccccc2n(Cc2ccc([N+](=O)[O-])cc2)c1=O | ? | 0 | 0 | 0 | 0 | 0 | ? | ? | 0
SMILES | CXXC DNA block | Menin MLL FP FL | Menin-MLL TR inh | B2AR arrestin | PTAP TSG101 blk | Chronic BCR inh | MLL CXXC FP-Fl | MLL CXXC TxRed | MLL CXXC HTRF
C#CCOc1ccc(/C=C2/C(=O)N(c3cccc(C(=O)O)c3)N=C2C)cc1OC | 45µM | 0 | ? | 0 | 0 | 0 | 45µM | 71µM | 97µM
O=[N+]([O-])c1ccc(-c2cn3nc(-c4ccccc4)c(-c4ccccc4)nc3n2)cc1 | ? | ? | - | 0 | ? | 0 | - | - | -
OC(Cn1cncn1)(c1ccc(F)cc1)c1ccc(Cl)cc1 (configuration not stated) | 89µM | 0 | 0 | 0 | 0 | 0 | ? | 0 | 0
CSC1=C(C#N)C(=O)NC(c2ccccc2O)S1 (configuration not stated) | 13µM | 0 | - | 0 | 0 | 0 | 80µM | 0 | ?
O=c1[nH]c2ccccc2c2nc3ccccn3c12 | 0 | 0 | ? | 0 | 0 | ? | - | - | -
CCN(CC)C(=O)c1sc2nc(-c3cccs3)cc(-c3ccc(Cl)cc3)c2c1N | ? | 0 | ? | 0 | ? | 0 | - | - | -
COc1ccc(NS(=O)(=O)c2ccc(Cl)s2)cn1 | ? | ? | - | 0 | 0 | 0 | 126µM | 0 | 0
COc1cccc(C(=O)NC(=O)Nc2cc(C)on2)c1 | 0 | 0 | 0 | 0 | 0 | ? | - | - | -
CCN(CC)CCC[C@H](C)Nc1c2ccc(Cl)cc2nc2ccc(OC)cc12 | 45µM | ? | 0 | - | - | - | 50µM | ? | 0
CSC1=NCCCN1C(=O)c1c(-c2ccccc2Cl)noc1C | ? | 0 | - | 0 | 0 | 0 | ? | 0 | 0
CCOC(=O)/C(=C/C=C1\Sc2cc(OCC)c(OCC)cc2N1CC)C(C)=O | ? | ? | 0 | 0 | ? | 0 | 0.56µM | ? | 0
COc1ccc(-c2nnn(CC(=O)c3c[nH]c4ccccc34)n2)cc1OC | 0 | 0 | ? | 0 | 0 | ? | - | - | -
CCc1sc(C(C2C(=O)CC(C)(C)CC2=O)C2C(=O)CC(C)(C)CC2=O)cc1[N+](=O)[O-] | ? | 0 | 0 | 0 | 0 | ? | 0 | 113µM | 31µM
Cc1cc([N+](=O)[O-])nn1CC(=O)N(C)Cc1ccccc1 | 0 | 0 | 0 | 0 | 0 | 0 | - | - | -
Cc1ccc(C=C2C(=O)c3ccccc3C2=O)o1 | 0 | 0 | 0 | 0 | 0 | 0 | - | - | -
O=C(CC(C(=O)N1CCc2ccccc21)n1ccnc1)N1CCc2ccccc2C1 (configuration not stated) | 32µM | 0 | 0 | 0 | - | 0 | ? | 0 | 0
CCN(CC)S(=O)(=O)c1ccc(N2CCCC2)c(NS(=O)(=O)c2ccc(OC)cc2)c1 | 0 | 0 | 0 | 0 | 0 | 0 | - | - | -
COc1cc(/C=C2\C(=O)NN(c3ccc(C)cc3)C2=O)cc([N+](=O)[O-])c1O | 22µM | 0 | ? | 0 | 0 | 0 | 18µM | 89µM | 0
Cc1cn(C2OC(COC(=O)c3ccccc3)C(OC(=O)c3ccccc3)C2OC(=O)c2ccccc2)c(=O)[nH]c1=O (configuration not stated) | 0 | 0 | 0 | 0 | 0 | ? | - | - | -
